Results on 9 compounds are retold here after PubChem BioAssay (NCI).

This is part of a sample that, as a whole, favours compounds with a hit. Of some 83,000 tested, about 20% had one in any assay.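 Plates (96-well) were seeded with cells, treated with compound at one concentration, and incubated for 48 hours before percent growth was determined.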 Unmarked numbers belong to inactive results. Calls of active or inactive are those of the source. Rule for the calls: active = growth percent below 10; inactive = the rest.

Among the test systems are SR leukemia; RPMI-8226 leukemia; OVCAR-8 ovarian; OVCAR-5 ovarian; OVCAR-4 ovarian; SK-OV-3 ovarian; IGROV1 ovarian; HS 578T breast; NCI/ADR-RES ovarian; T-47D breast; BT-549 breast; MDA-MB-435 melanoma; SW-620 colon; MCF7 breast; HCT-116 colon; HCC-2998 colon; KM12 colon; OVCAR-3 ovarian.
Common to all, as to test: NCI-60 one-dose screen, 48 h (100 = growth as untreated, 0 = no growth, -100 = all killed)
What all share (conditions): 10 µM unless noted

`COc1ccc(/C=C2\C(=O)N(C(=O)c3csc(NC(C)=O)n3)N=C2C)cc1`: the growth with SR leukemia is 82.2%; in the assay on RPMI-8226 leukemia, 98.4%; with OVCAR-8 ovarian, 96%; with OVCAR-5 ovarian, 110%; in the assay on OVCAR-4 ovarian, 109%; in the assay with SK-OV-3 ovarian, 100%. For the same compound, the growth in the assay with IGROV1 ovarian was 95.9%; with HS 578T breast it was 111%; with NCI/ADR-RES ovarian, 105%; with T-47D breast, 99.2%; with BT-549 breast it was 95.9%; in the assay on MDA-MB-435 melanoma, 106%. Moreover, the growth in the assay with SW-620 colon is 106%; in the assay on MCF7 breast, 88.4%; in the assay on HCT-116 colon, 98.2%; in the assay with HCC-2998 colon, 103%; with KM12 colon it was 102%.

As for `COc1cc(CNC(=O)CSc2nc3ccccc3c(=O)n2Cc2cc(OC)c(OC)c(OC)c2)cc(OC)c1OC`, the growth is 123% in the assay with SR leukemia; 102% in the assay with RPMI-8226 leukemia; 96.4% with OVCAR-8 ovarian; 102% in the assay with OVCAR-5 ovarian; 103% in the assay with OVCAR-4 ovarian; 108% in the assay on SK-OV-3 ovarian. The growth in the assay with IGROV1 ovarian was 97.9%; with HS 578T breast, 110%; in the assay on NCI/ADR-RES ovarian it was 103%; in the assay with T-47D breast, 89.7%; in the assay with BT-549 breast, 104%; in the assay on MDA-MB-435 melanoma, 103%. Also, the growth is 109% in the assay with SW-620 colon, 92.7% in the assay with MCF7 breast, 97.5% with HCT-116 colon and 102% in the assay on KM12 colon.

Consider `COc1cc(C2C=C(C)N=C3SC=C(C)N32)cc(OC)c1OC` (stereo unspecified), for which the growth with SR leukemia was -6.27% (active); in the assay with RPMI-8226 leukemia, -26.3% (active); in the assay with OVCAR-8 ovarian it was 9.1% (active); with OVCAR-5 ovarian, -45.8% (active); in the assay with OVCAR-4 ovarian it was 12.6%; in the assay on SK-OV-3 ovarian it was -5.5% (active). Further, the growth in the assay on IGROV1 ovarian is -49.8% (active); in the assay on HS 578T breast, 2% (active); in the assay with NCI/ADR-RES ovarian, 19.5%; with T-47D breast, 7.98% (active); with BT-549 breast, -49.9% (active); in the assay on MDA-MB-435 melanoma, -33.3% (active). Further, the growth with SW-620 colon was -44.5% (active); in the assay with MCF7 breast it was -14.8% (active); in the assay on HCT-116 colon it was -67.5% (active); with HCC-2998 colon, -90.5% (active); in the assay on KM12 colon, -77% (active).

Regarding `COc1ccc(/C=C(\C#N)c2ccc([N+](=O)[O-])cc2)c2ccccc12`, the growth with SR leukemia is 31%; in the assay on RPMI-8226 leukemia, 82.8%; in the assay on OVCAR-8 ovarian, 15.8%; with OVCAR-5 ovarian, 92.8%; in the assay on OVCAR-4 ovarian it was 2.84% (active); in the assay on SK-OV-3 ovarian it was 5.28% (active). The growth is 62.6% in the assay with OVCAR-3 ovarian; 26.2% in the assay with HS 578T breast; 50% in the assay on NCI/ADR-RES ovarian; 46.9% in the assay on T-47D breast; 27.9% with BT-549 breast; 62.6% in the assay with MDA-MB-435 melanoma. The growth with SW-620 colon is 74.4%; in the assay with MCF7 breast, 71.8%; in the assay on HCT-116 colon it was 43.4%; in the assay with HCC-2998 colon, 80%; with KM12 colon it was 75.6%.

On to `COc1ccc(C(=O)c2cc(OC)c(OC)c(OC)c2)cc1/C=C/C(=O)c1ccc(O)cc1`, for which the growth is 10.6% in the assay on SR leukemia; 9.18% (active) with RPMI-8226 leukemia; 22.3% in the assay with OVCAR-8 ovarian; 69.5% with OVCAR-5 ovarian; 43.6% in the assay on OVCAR-4 ovarian; 18.5% in the assay with SK-OV-3 ovarian. Also, the growth was -10.5% (active) with OVCAR-3 ovarian; 43.4% in the assay on HS 578T breast; 16.2% in the assay on NCI/ADR-RES ovarian; 37.3% with T-47D breast; 7.62% (active) with BT-549 breast; 18.9% with MDA-MB-435 melanoma. For the same compound, the growth was -24.1% (active) with SW-620 colon; 12.1% in the assay with MCF7 breast; -23.2% (active) with HCT-116 colon; -22.4% (active) with HCC-2998 colon; 2.74% (active) with KM12 colon.

Consider `O=C1c2ccccc2C(=O)c2c(N=Nc3sc(=O)[nH]c3S)cccc21`, for which the growth is 85% in the assay on SR leukemia; 90.2% with RPMI-8226 leukemia; 94.9% in the assay on OVCAR-8 ovarian; 129% in the assay with OVCAR-5 ovarian; 95.3% in the assay on OVCAR-4 ovarian; 117% in the assay on SK-OV-3 ovarian. The growth with OVCAR-3 ovarian was 89.1%; in the assay with HS 578T breast, 90.3%; in the assay on NCI/ADR-RES ovarian, 98.8%; in the assay with T-47D breast it was 82.4%; in the assay on BT-549 breast it was 109%; in the assay on MDA-MB-435 melanoma it was 100%. Further, the growth in the assay on SW-620 colon was 90%; in the assay on MCF7 breast it was 72%; with HCT-116 colon it was 95.7%; in the assay with HCC-2998 colon, 102%; in the assay on KM12 colon, 90.3%.

Take `CC[C@]1(O)C[C@@H]2CN(Cc3c([nH]c4ccccc34)[C@@](C(=O)OC)(c3cc4c(cc3OC)N(C)[C@H]3[C@@](O)(C(=O)OC)[C@H](OC(C)=O)[C@]5(CC)[C@@H]6C[C@@H]6CN6CC[C@]43[C@@H]65)C2)C1`: the growth in the assay with SR leukemia was 2.3% (active); with RPMI-8226 leukemia, 48.8%; with OVCAR-8 ovarian it was 11.9%; in the assay on OVCAR-5 ovarian, 51%; with OVCAR-4 ovarian, 34.9%; in the assay on SK-OV-3 ovarian, 15.2%. The growth in the assay with IGROV1 ovarian was 37.2%; in the assay with HS 578T breast, 16.8%; in the assay with NCI/ADR-RES ovarian it was 93.8%; in the assay with T-47D breast it was 83.3%; in the assay with MDA-MB-435 melanoma it was -40% (active); with SW-620 colon, 20.6%. Besides, the growth was 14.8% in the assay on MCF7 breast, 2.43% (active) with HCT-116 colon, 7.42% (active) in the assay with HCC-2998 colon and -9.75% (active) with KM12 colon.

With `CCOc1ccc(/C=C/C=N/NC(N)=S)cc1`, the growth in the assay with SR leukemia was 70.4%; in the assay with RPMI-8226 leukemia, 39.7%; in the assay with OVCAR-8 ovarian, 100%; with OVCAR-5 ovarian it was 90.9%; in the assay with OVCAR-4 ovarian, 73.2%; in the assay on SK-OV-3 ovarian, 110%. Moreover, the growth was 73.7% in the assay with OVCAR-3 ovarian; 95.3% with HS 578T breast; 82.6% in the assay with NCI/ADR-RES ovarian; 38.2% in the assay on T-47D breast; 57.4% in the assay on BT-549 breast; 88.9% in the assay on MDA-MB-435 melanoma. The growth in the assay with SW-620 colon was 87.2%; in the assay on MCF7 breast, 43.5%; in the assay with HCT-116 colon it was 70.1%; in the assay with HCC-2998 colon it was 70.1%; in the assay with KM12 colon, 84%.

`CCN(CC)c1cc(/C=C/c2ccc(OC)c(OC)c2)nc2cc(F)c(F)cc12`: the growth with SR leukemia is 10.7%; in the assay with RPMI-8226 leukemia it was 99.1%; in the assay with OVCAR-8 ovarian, 36%; in the assay with OVCAR-5 ovarian it was 88.7%; in the assay with OVCAR-4 ovarian it was 87.2%; with SK-OV-3 ovarian it was -39.5% (active). In addition, the growth in the assay on IGROV1 ovarian is 19.2%; with HS 578T breast, 2.13% (active); with NCI/ADR-RES ovarian it was 41.2%; with T-47D breast, 40.2%; in the assay on BT-549 breast, 24.5%; in the assay with MDA-MB-435 melanoma, 100%. Further, the growth with SW-620 colon is 104%; in the assay on MCF7 breast it was 65.3%; in the assay with HCT-116 colon it was 24.3%; in the assay on HCC-2998 colon it was 116%; in the assay on KM12 colon, 103%.
